Screens: PubChem BioAssay, Broad Institute
Only a sample is shown.
aSyn 5UTR act = Activators via SNCA 5'UTR binding, MLPCN. alpha-synuclein 5'UTR reporter, activators screen. activity score, % (tested at 7.5 µM), hits read low. AID 1814. 300,000 compounds, 7.1% hits; in the data active = activity score below about -60%
Active calls of the source: *.

SMILES | aSyn 5UTR act
Cc1ccc(NC(=S)Nc2ccc(Br)cc2)cc1 | -85.8*
Cc1cc(OCC(=O)N2CCCC2)ccc1Cl | -90.8*
Cc1c(C(=O)OC2CCCC2C)[nH]c2c1C(=O)CCC2 (stereo not drawn) | -91.7*
COCC(=O)Nc1ccc(OCc2ccccc2)cc1 | -78.6*
CC1CCC2(CC1)NC(=O)N(NC(=O)CCl)C2=O (stereo not drawn) | -77.1*
CCC(C)NC(=O)/C=C1\Sc2ccccc2NC1=O (stereo not drawn) | -74.5*
O=C(Nc1nccs1)c1ccc2nccnc2c1 | -160.6*
Cc1ccc(-n2c(C)nc3oc4ccccc4c(=O)c3c2=O)cc1 | -240.7*
COc1ccc(/C=C2/SC(=S)N(CCCC(=O)Nc3ccc(O)cc3)C2=O)cc1 | 68.0
CCOC(=O)c1nn(-c2ccc(Cl)cc2)cc1O | -124.3*
Cc1ccc(O)c(-c2cc3ccccc3[nH]2)c1 | -130.6*
N#Cc1cnc2sc3ccccc3n2c1=N | -68.0*
Cc1cc(C(=O)CSc2ccc3c(c2)OCCO3)c(C)n1C1CC1 | -125.9*
COc1ccc2c(c1)CCc1c(C(=O)N3CCCc4ccccc43)noc1-2 | -65.6*
O=C(CN1CCOCC1)Nc1ccc(-c2nc3ccccc3[nH]2)cc1 | -110.6*
CSc1ncccc1C(=O)OCc1ccccc1F | -62.4*
Cc1cc(C(=O)Nc2cnc3ccccc3c2)ccc1[N+](=O)[O-] | -131.8*
Cc1cc(O)cc(O)c1-c1onc(C(F)(F)F)c1-c1cscn1 | -78.5*
COc1ccc(C(=S)NC2CCCCC2)cc1 | -80.4*
C/C(=N\NC(=O)c1cccc(F)c1)c1cccc(NC(=O)c2ccc(F)cc2)c1 | -71.8*
CCOC(=O)N1CCN(C(=O)c2ccc3oc(CCCc4ccccc4)nc3c2)CC1 | -149.8*
COc1cc(N2Cc3ccccc3C2)ccc1C=O | -150.9*
COc1cc(OC)cc(C(=O)/C=C2\Sc3ccccc3N2C)c1 | -154.3*
CCCOc1ccc(-c2cn3ccccc3n2)cc1[N+](=O)[O-] | -113.8*
Cc1cccc(-c2noc(CSc3ccccc3)n2)c1 | -169.6*
SMILES | aSyn 5UTR act
CC1=CN2C(=N)/C(=C/c3ccc(C)o3)C(=O)N=C2S1 | -80.4*
COc1ccc(C)cc1-n1nnnc1SCc1nc2ccccc2s1 | -147.9*
O=C(OCc1nc2ccccc2s1)c1cccs1 | -196.8*
O=C(COc1ccccc1)Nc1ccccc1N1CCN(c2ccccc2)CC1 | 42.7
Nc1ccc2nc(CCc3ccccc3)[nH]c2c1 | -68.0*
Cc1cc(C(=O)CSc2nnnn2C)c(C)n1Cc1ccco1 | -109.5*
CCC(=O)Nc1cccc(NC(=S)NC(=O)c2ccccc2C)c1 | -112.9*
S=C(Nc1cccnc1)Nc1cccc2cnccc12 | 66.0
Cc1[nH]c2ccccc2c1CN1CCc2ccccc2C1 | -61.8*
C=CCNc1nc(-c2ccc(Cl)cc2)cs1 | -238.3*
O=C1OC(c2ccccc2)=C/C1=C\N1CCOCC1 | -66.9*
COC(=O)c1cc(-c2ccc(C)cc2)n[nH]1 | -106.3*
COc1ccc(-c2nc(C#N)c(NC(C)C)o2)cc1 | -68.4*
O=C1CCCC(O)=C1C=Nc1ccc2c(c1)oc1ccccc12 | -168.5*
CCCc1nnc(-c2ccc(OC)cc2)o1 | -67.1*
O=C(NC1=NCCS1)c1ccc(Br)s1 | -171.1*
C=CCSc1n[nH]c(-c2ccc(OCCC)cc2)n1 | -164.3*
CCN1CCN(c2cc(C)c3cc(NC(=O)c4cccc(OC)c4)ccc3n2)CC1 | -124.4*
Cc1nc2ccccn2c1C(=O)/C=C/c1ccc(F)cc1 | -83.4*
COc1cccc(NC(=O)c2ocnc2C)c1 | -81.0*
O=C(CCl)Nc1c(C(=O)Nc2ccc3c(c2)OCCO3)oc2ccccc12 | -139.0*
N#C/C(=C\c1cc([N+](=O)[O-])c(N2CCOCC2)cc1N1CCOCC1)c1nc2ccccc2[nH]1 | -92.3*
N/C(=N\c1nc2ccccc2o1)NC(=O)c1ccc(F)cc1 | -132.5*
Cc1cccc(-n2nnc(C(=O)Nc3ccc(F)cc3)c2N)c1 | -195.7*
N#C/C(=C\c1ccc(OCC(N)=O)cc1)c1ccccc1 | -153.9*
SMILES | aSyn 5UTR act
O=C(Nc1ccc2c(c1)OCCO2)c1cc2sccc2n1Cc1ccc(F)cc1 | -109.7*
Cc1cc(C)cc(NS(=O)(=O)c2ccc3c(c2)c(=O)n(C)c(=O)n3C)c1 | 58.2
CC(C)N1CC(O)=C(c2nc3ccccc3c(=O)[nH]2)C1=N | -75.0*
O=[N+]([O-])c1ccccc1S(=O)(=O)Oc1ccccc1/C=N/n1cnnc1 | -79.4*
O=[N+]([O-])c1[nH]cnc1/C=C/c1ccccc1 | -64.8*
C=CCNc1ncnc2c1[nH]c1ccc(Cl)cc12 | -196.7*
O=C(Nc1nc2ccccc2s1)c1ccc(OCC2CCCO2)cc1 (stereo not drawn) | -88.6*
O=C1C=C(NCCN2CCOCC2)C(=O)c2cnccc21 | 131.5
CCC(=O)Nc1cccc(-c2nc3ccc(C)cc3o2)c1 | -74.8*
O=C(N/N=C/c1ccccc1F)NC12CC3CC(CC(C3)C1)C2 | -114.8*
COc1ccc(C2CC(c3ccc(Cl)cc3)=NN2C(C)=O)cc1 (stereo not drawn) | -115.9*
Cc1ccc(NC(=O)c2ccc3ccccc3n2)cc1S(=O)(=O)N(C)C | -120.8*
COc1ccc(/C=C(\C#N)c2nc3ccccc3[nH]2)cc1O | -144.3*
O=C(Nc1ccc(CN2CCOCC2)cc1)c1ccc(-c2cccc(Cl)c2)o1 | -83.4*
COc1cc(OC)cc(C(=O)Nc2sc3c(c2C(N)=O)CCC3)c1 | -105.4*
COc1ccc2c(c1)c(/C=N/Nc1nc3ccccc3[nH]1)c(C)n2C | -115.2*
O=C(c1ccccn1)c1cc2ccccc2n1S(=O)(=O)c1ccccc1 | -91.2*
CC1(C)Cc2nc3sc(C(=O)NCCCO)c(N)c3cc2CO1 | -68.7*
COc1cc(OC)cc(C(=O)NCC(=O)OCc2nc3ccccc3s2)c1 | -184.3*
CCOC(=O)c1cnc2c(ccc3ccccc32)c1N | -125.5*
COc1ccc(-n2ncc3c(N4CCN(Cc5ccccc5)CC4)ncnc32)cc1 | -115.0*
CCCCCC(=O)N[C@@H](c1ccccc1)[C@@H](O)C(=O)O[C@H]1C[C@@]2(O)[C@@H](OC(=O)c3ccccc3)C3[C@](C)(C(=O)[C@H](OC(C)=O)C(=C1C)C2(C)C)[C@@H](O)C[C@H]1OC[C@@]31OC(C)=O (stereo partly drawn) | 87.2
COc1ccccc1C1=NN(C(=S)Nc2ccccc2)C(c2ccco2)C1 (stereo not drawn) | -154.1*
CC(C)NC(=O)c1nc2ccccc2s1 | -83.8*
CC1CCN(C(=O)COC(=O)c2ccc3c(c2)OCO3)CC1 | -118.4*
SMILES | aSyn 5UTR act
COc1ccc(N2CS(=O)(=O)/C(=C/N(C)C)C2=O)cc1 | -92.9*
O=c1cc(-c2cccc(Br)c2)oc2cccc(O)c12 | -140.5*
Cc1occc1C(=O)N/N=C/C=C/c1ccccc1 | -138.1*
COc1ccc(C(=O)NN/C(=N/S(=O)(=O)c2ccc(C)cc2)c2ccccc2)cc1 | -80.9*
CCOCCCNc1ccc(-c2ccccc2)nn1 | -159.0*
Cc1cccc(N=Nc2cnc(N)s2)c1 | -109.1*
CCc1ccc(NC(=O)c2cc(CC(C)C)on2)cc1 | -120.5*
COC(=O)c1ccc(-c2nc(-c3ccc(Br)o3)no2)cc1 | -108.3*
O=C(Nc1cccc(F)c1)NC1CCCCC1 | -156.3*
Cc1cc(O)c(C(=O)/C=C/c2ccc(Cl)cc2)c(=O)o1 | -172.2*
S=c1[nH]c(-c2ccccc2)cn1-c1ccccc1 | -75.1*
O=C(NCC1COc2ccccc2O1)c1cccs1 (stereo not drawn) | -64.4*
O=C(/C=C/c1ccc(F)cc1)NCc1cccs1 | -111.9*
CC(=O)c1ccccc1OC(=O)c1ccc(-c2ccccc2)cc1 | -78.4*
